Drawing on PubChem BioAssay (NCATS), this text covers outcome and Potency for 21 compounds.

For assay [1], the target named is Parathyroid hormone/parathyroid hormone-related peptide receptor (Homo sapiens) (UniProt Q03431). The assay can be described thus: qHTS for PTHR1 Agonists: Optimization Screen against the NCGC LOPAC library (AID 1347079).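 Note: GloSensor cAMP luminescence in HEK-293 GP2 cells expressing human PTHR1 with IBMX.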 The essentials: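 Signal increase flags agonism. GP2 cells, derived from HEK-293, express human PTHR1 and a GloSensor cAMP construct.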
Assay [2] in a line: qHTS of pediatric cancer cell lines to identify multiple opportunities for drug repurposing: Primary screen for TC32 cells (AID 1347089). Note: nearly all actives have a fitted effect of over 60% in size. The method, boiled down: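 TC32 cells, 500-1,000/well in growth medium, compound-treated 48 h at 37 °C; viability from CellTiter-Glo luminescence. Primary screen: MIPE 11-point (0.78 nM–46 µM final), NPC 8-point (0.59 nM–46 µM final); confirmatory at 11-point dilutions.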

Assay [3] is described as follows: qHTS of pediatric cancer cell lines to identify multiple opportunities for drug repurposing: Primary screen for DAOY cells (AID 1347090). Note: nearly all actives have a fitted effect of over 55% in size. Note: potency is the fitted concentration of half-maximal effect. The essentials:
(§1)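 Viability measured as metabolically active cells via CellTiter-Glo luminescence following 48 hours of compound exposure, 11-point dilutions in confirmatory testing. 500-1,000 cells/well plated 5 hours before dosing; controls were DMSO and 2.3 µM bortezomib.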

Assay [4] can be described thus: qHTS of pediatric cancer cell lines to identify multiple opportunities for drug repurposing: Primary screen for SJ-GBM2 cells (AID 1347091). Note: potency is the fitted concentration of half-maximal effect. The essentials: as §1
A short description of assay [5]: qHTS of pediatric cancer cell lines to identify multiple opportunities for drug repurposing: Primary screen for A673 cells (AID 1347092). Note: nearly all actives have a fitted effect of over 45% in size. Note: potency is the fitted concentration of half-maximal effect. The essentials:
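A673 cells (500-1,000 cells/well) were treated 48 hours at 37 degrees C with compounds at 11-point (0.78 nM to 46 µM) or 8-point (0.59 nM to 46 µM) dilutions. Viability read by CellTiter-Glo luminescence; concentration-response curves fitted.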

A short description of assay [6]: qHTS of pediatric cancer cell lines to identify multiple opportunities for drug repurposing: Primary screen for BT-37 cells (AID 1347094). Note: potency is the fitted concentration of half-maximal effect. The method, boiled down:
(§2)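 500-1,000 cells/well; 5 h pre-incubation 37 °C/5% CO2; compound pinned; 48 h; CellTiter-Glo, 15 min RT; luminescence. MIPE 11-pt from 0.78 nM, NPC 8-pt from 0.59 nM final. Bortezomib 2.3 µM final as positive control.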

The nature of assay [7]: qHTS of pediatric cancer cell lines to identify multiple opportunities for drug repurposing: Primary screen for NB-EBc1 cells (AID 1347095). Note: potency is the fitted concentration of half-maximal effect. The method, boiled down: as §2
Assay [8] can be described thus: qHTS of pediatric cancer cell lines to identify multiple opportunities for drug repurposing: Primary screen for U-2 OS cells (AID 1347096). Note: nearly all actives have a fitted effect of over 50% in size. Note: potency is the fitted concentration of half-maximal effect. The essentials:
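Viability after 48 h compound treatment at 37C, 500-1,000 cells/well, read as ATP luminescence with CellTiter-Glo. Primary screens used 11-point (MIPE, 0.78 nM-46 µM) or 8-point (NPC, 0.59 nM-46 µM) final concentrations; follow-up screens used 11-point dilutions.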

Assay [9] in a line: qHTS of pediatric cancer cell lines to identify multiple opportunities for drug repurposing: Primary screen for SK-N-MC cells (AID 1347093). Note: potency is the fitted concentration of half-maximal effect. The essentials: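 Metabolically active cells were quantified by ATP-dependent luminescence (CellTiter-Glo, 15 min at room temperature) following 48 h treatment. Cells had been plated at 500-1,000 per well and settled for 5 h beforehand.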

Assay [10] is described as follows: qHTS of pediatric cancer cell lines to identify multiple opportunities for drug repurposing: Primary screen for Saos-2 cells (AID 1347097). Note: nearly all actives have a fitted effect of over 40% in size. Note: potency is the fitted concentration of half-maximal effect. The essentials: as §2

Inconclusive results are not listed. Calls of active or inactive are those of the source. Calls come from the whole dose curve; as a rule, active = well fitted curve in the direction sought with a large enough effect; inconclusive = small, poorly fitted or top-dose-only effect, or another doubt; inactive = no such curve, though single readings can be large; an effect the other way counts as inactive or inconclusive.

Chain of Parathyroid hormone/parathyroid hormone-related peptide receptor (Homo sapiens) (Q03431 whole entry, looked up): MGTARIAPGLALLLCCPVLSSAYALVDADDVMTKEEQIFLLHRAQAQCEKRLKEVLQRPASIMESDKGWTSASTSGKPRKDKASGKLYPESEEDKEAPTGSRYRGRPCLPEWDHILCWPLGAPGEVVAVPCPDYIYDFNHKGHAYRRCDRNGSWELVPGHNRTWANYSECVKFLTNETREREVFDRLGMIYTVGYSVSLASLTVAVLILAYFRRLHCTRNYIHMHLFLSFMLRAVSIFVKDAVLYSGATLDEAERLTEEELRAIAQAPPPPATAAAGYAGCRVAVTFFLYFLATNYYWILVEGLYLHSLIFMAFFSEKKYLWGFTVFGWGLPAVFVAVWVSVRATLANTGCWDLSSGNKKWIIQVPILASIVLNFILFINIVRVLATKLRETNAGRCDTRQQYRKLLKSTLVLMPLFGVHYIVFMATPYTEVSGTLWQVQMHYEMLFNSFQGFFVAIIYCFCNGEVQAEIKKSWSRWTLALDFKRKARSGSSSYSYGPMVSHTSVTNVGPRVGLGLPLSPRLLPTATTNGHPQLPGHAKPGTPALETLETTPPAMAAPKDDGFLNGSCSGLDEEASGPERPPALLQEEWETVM

For the compound `CCCCC1C(=O)N(c2ccccc2)N(c2ccccc2)C1=O`, the compound was classed as inactive in assay [1]. In addition, the Potency entry in assay [2], in assay [3], in assay [4], in assay [5], in [6] and in [7] was “inactive” each time. Further, the Potency entry in assay [8] is “inactive”.

Take `CC(C)NCC(O)COc1cccc2[nH]ccc12` (centres undefined): the compound was called inactive in assay [1]. The Potency entry in assay [2], in assay [3], in assay [5], in assay [6], in [7] and in assay [8] was “inactive” throughout.

`CC(=O)N[C@@H](CS)C(=O)O`: in assay [1], the outcome was inactive. Further, the Potency entry in [2], in [3], in assay [4], in [5], in [9] and in assay [6] was “inactive” throughout. The Potency result in assay [7], in assay [8] and in [10] was “inactive” each time.

On to `CC1=C(/C=C/C(C)=C/C=C/C(C)=C/C(=O)Nc2ccc(O)cc2)C(C)(C)CCC1`, for which the compound was classed as inactive in assay [1]. The Potency in assay [5] was 6.68 µM (active); in assay [9], 6.68 µM (active); in assay [6], 15.5 µM (active); in assay [8] it was 26.6 µM (active); in assay [10], 23.7 µM (active).

As to `Clc1ccc(Cn2c(CN3CCCC3)nc3ccccc32)cc1`, the compound was called inactive in [1]. The Potency entry in assay [3], in assay [4], in [9], in [7] and in [8] was “inactive” each time.

As for `Clc1ccc(C(c2ccc(Cl)cc2)n2cc[n+](CC(OCc3ccc(Cl)cc3Cl)c3ccc(Cl)cc3Cl)c2)cc1` (centres undefined), the outcome in [1] was inactive. The Potency entry in assay [2] is “inactive”. Moreover, the Potency in assay [3] was 23.5 µM (active); in [4], 23.5 µM (active); in assay [5], 18.7 µM (active); in [9], 7.43 µM (active); in assay [6], 21.7 µM (active); in [7] it was 23.5 µM (active). Also, the Potency in assay [10] is 11.8 µM (active).

`CC(C)OC(=O)C(C)(C)Oc1ccc(C(=O)c2ccc(Cl)cc2)cc1`: the compound was called inactive in [1]. In addition, the Potency entry in assay [2], in assay [3], in [5], in [8] and in assay [10] was “inactive” in each case. Also, the Potency in [9] is 20.9 µM (active).

Regarding `CCN1CCC[C@H]1CNC(=O)c1cc(S(N)(=O)=O)ccc1OC`, the outcome in assay [1] was inactive. For the same compound, the Potency entry in [2], in [3], in [4], in [9], in assay [6] and in assay [7] was “inactive” in each case. In addition, the Potency result in [8] and in assay [10] was “inactive” each time.

As to `O=c1cc(-c2ccc(O)cc2)oc2cc(O)cc(O)c12`, in [1], the compound was classed as inactive. Besides, the Potency entry in assay [2] is “inactive”. Also, the Potency in assay [3] is 14.8 µM (active); in [4], 1.32 µM (active); in [6], 3.06 µM (active); in assay [7], 4.69 µM (active); in assay [10], 14.8 µM (active).

With `CCCNC(=O)NS(=O)(=O)c1ccc(Cl)cc1`, the compound was called inactive in assay [1]. Besides, the Potency result in [2], in assay [3], in assay [5], in assay [6], in [7] and in assay [8] was “inactive” each time. Moreover, the Potency result in assay [10] is “inactive”.

For `CCN(CC)CCNC(=O)c1ccc(N)cc1`, the call in [1] was inactive. In addition, the Potency entry in [2], in assay [3], in [4], in assay [5], in assay [9] and in assay [6] was “inactive” throughout. The Potency entry in assay [7], in assay [8] and in assay [10] was “inactive” in each case.

As to `O=C1NCC2(CCN(CCc3ccccc3)CC2)O1`, the outcome in [1] was inactive. Further, the Potency entry in [2], in assay [3], in assay [4], in assay [5], in [9] and in [6] was “inactive” each time. Further, the Potency entry in assay [7], in [8] and in assay [10] was “inactive” in each case.

Consider `NC(N)=Nc1nc(CSCC/C(N)=N/S(N)(=O)=O)cs1`, for which the compound was classed as inactive in assay [1]. The Potency entry in assay [2], in assay [3], in [4], in assay [9], in assay [6] and in assay [7] was “inactive” each time. Also, the Potency entry in assay [8] and in [10] was “inactive” each time.

Turning to `CC(=O)c1ccc(S(=O)(=O)NC(=O)NC2CCCCC2)cc1`, the compound was called inactive in assay [1]. Further, the Potency entry in assay [2], in assay [3], in assay [5], in [9], in [6] and in assay [7] was “inactive” in each case. For the same compound, the Potency result in [8] and in assay [10] was “inactive” each time.

For the compound `O=C1NC(=O)C(c2ccccc2)(c2ccccc2)N1`, in [1], the compound was called inactive. Further, the Potency result in assay [2], in assay [3], in [4], in assay [5], in [9] and in [6] was “inactive” each time. The Potency entry in assay [7], in assay [8] and in assay [10] was “inactive” throughout.

As for `O=c1c(-c2ccc(O)cc2)coc2cc(O)ccc12`, the result in [1] was inactive. Besides, the Potency result in [2], in assay [3], in assay [4], in assay [5], in assay [6] and in assay [7] was “inactive” each time. Besides, the Potency entry in [8] and in assay [10] was “inactive” each time.

In the case of `CN(C)CCC(c1ccccc1)c1ccccn1` (centres undefined), the result in assay [1] was inactive. Further, the Potency entry in assay [2], in assay [3], in assay [5], in assay [9], in assay [6] and in [7] was “inactive” throughout. For the same compound, the Potency result in assay [8] and in assay [10] was “inactive” each time.

Consider `O=C(O)CCc1nc(-c2ccccc2)c(-c2ccccc2)o1`, for which, in assay [1], the call was inactive. Besides, the Potency entry in assay [2], in [3], in [4], in assay [5], in assay [9] and in assay [6] was “inactive” each time. Further, the Potency entry in [7], in [8] and in assay [10] was “inactive” in each case.

On to `CCN(CC)CCOC(=O)c1ccc(N)cc1`, for which the result in assay [1] was inactive. Moreover, the Potency entry in [2], in assay [3], in assay [4], in assay [9], in assay [6] and in [7] was “inactive” in each case. The Potency entry in [8] and in assay [10] was “inactive” throughout.

For the compound `COC(=O)[C@@H]1[C@H]2C[C@H]3c4[nH]c5ccccc5c4CCN3C[C@@H]2CC[C@@H]1O`, the compound was called inactive in assay [1]. In addition, the Potency result in [2], in assay [3], in assay [4], in assay [5], in [9] and in assay [7] was “inactive” each time. Further, the Potency entry in assay [8] was “inactive”.

For `Cc1cccc(C)c1OCC(C)N` (centres undefined), in assay [1], the result was inactive. In addition, the Potency result in assay [2], in [3], in [4], in assay [5], in assay [9] and in assay [6] was “inactive” each time. Besides, the Potency entry in assay [7] and in assay [8] was “inactive” in each case.
